Three compounds from PubChem BioAssay (NCATS) can be followed below.

Records with an inconclusive call do not appear. Active and inactive are the calls of the source. Unless noted, the call rests on the fitted dose curve; in most records, active means well fitted curve in either direction with a large enough effect (not every such curve was filed as active); inconclusive means small, poorly fitted or top-dose-only effect, or another doubt; inactive means flat fitted curve, though single readings scatter.

The target of assay [1] is Lysosomal acid glucosylceramidase (Homo sapiens) (UniProt P04062). Briefly: Glucocerebrosidase-p2 (AID 348; in the data active means potency below about 10 µM; further: potency means the concentration at half of the fitted maximal effect). The conditions noted are these: purified GBA, blue fluorogenic substrate, 40 min. The essentials: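 Compounds titrated from 0.6 nM upwards against 0.2 nM enzyme in pH 5.9 citric acid/KH2PO4, taurocholate, tween-20; blue fluorogenic substrate 80 uM, 40 min room temperature, stopped and read Ex 365/Em 440 for AC50.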

Assay [2] can be described thus: AP1 Signaling Pathway (AID 357).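 Further: ME-180 reporter cells stimulated with EGF at its EC50 level; on the % scale 0 is the no-effect control and ±100 the full control effect.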 As to conditions: ME-180 AP-1-bla reporter, EGF-induced, beta-lactamase ratio, 5 h; at 7.69 µM (top of the series) unless noted. The method, boiled down:
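Cells are seeded overnight, exposed to compound titrations and an EC50 level of EGF for 5 hours at 37 °C, then loaded with CCF4 dye for 2.5 hours. Beta-lactamase activity under the AP-1 element is read as a blue/green ratio.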

Assay [3] deals with Cytochrome P450 1A2 (Homo sapiens) (UniProt P05177). Kind of assay: p450-cyp1a2 (AID 410; calls by dose curve; further: potency means the concentration at half of the fitted maximal effect;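 on activity change, negative = inhibition: -100% = full effect of reference inhibitor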). The conditions noted are these: recombinant CYP1A2, luciferin-ME demethylation, luminescence; series mostly up to 57 µM. The essentials:
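Human CYP1A2 (20nM) demethylated Luciferin-ME at its Km (100uM) in 100mM KPO4. After 10 min compound preincubation, NADPH regeneration ran the reaction 60 min at room temperature. Luciferin was read by luminescence, normalized to 57 uM furafylline.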

Assay [4] is described as follows: NFAT Signaling Pathway (AID 444).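 Further: carbachol stimulus at about its EC50 of 1 µM final; on the % scale 0 is the no-effect control and ±100 the full control effect.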 The conditions noted are these: Jurkat NFAT-bla M1, carbachol, beta-lactamase ratio, 5 h; at 7.69 µM (top of the series) unless noted. The essentials: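 Jurkat cells with NFAT-driven β-lactamase reporter and co-expressed M1 receptor, stimulated with carbachol (final 1 uM, ~EC50), compound titration, 5 h at 37 °C. CCF4 loaded 1 h at RT; 460/530 nm ratio gave %activity and AC50.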

A short description of assay [5]: Stat Signaling Pathway (AID 446).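 Further: ME-180 cervical cancer cells given 40 pM IL-6 alongside compound; SIE-controlled beta-lactamase reporter measured as 460/530 nm FRET emission ratio; on the % scale 0 is the no-effect control and ±100 the full control effect.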 As to conditions: ME-180 SIE beta-lactamase reporter, IL-6 stimulated, 5 h; at 7.69 µM (top of the series) unless noted. The method, boiled down: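 Screening format detects activators and inhibitors alike: ME-180 SIE-bla cells stimulated at 40 pM IL-6 for 5 hrs with compound, then dual-emission beta-lactamase read at 405 nm excitation.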

The target of assay [6] is Glucocorticoid receptor (Homo sapiens) (UniProt P04150). Kind of assay: GR-GFP Redistribution (AID 450;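 active means compounds whose dose series gives a full or clear partial fitted curve of increased nuclear translocation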; further: potency means the concentration at half of the fitted maximal effect). The conditions noted are these: U2OS GR-GFP nuclear translocation, laser cytometry, 2 h.
Assay [7] shares this target. Kind of assay: GR-EFC Redistribution (AID 451; calls by dose curve; further: potency means the concentration at half of the fitted maximal effect). The conditions noted are these: CHO-K1 GR-EFC translocation, beta-gal luminescence, 2 h. The essentials:
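CHO-K1 cells expressing nuclear EA and GR-ED fragments of b-gal; compounds titrated up to 46 uM final, 2 h at 37 C. GR nuclear translocation read as complemented b-gal luminescence after 1 h RT detection.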

In assay [8] the target is Mitogen-activated protein kinase 10 (Mus musculus) (UniProt Q61831). Kind of assay: JNK3 AlphaScreen Assay (AID 530).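 Further: kinase came from lysate of stimulated human HepG2 cells; signal reports phosphorylation of biotinylated GST-cJun 1-79 at Ser73 with 10 µM ATP; on the % scale 0 is the no-effect control and ±100 the full control effect.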 As to conditions: JNK3 lysate, c-Jun phosphorylation; series mostly up to 57.1 µM. The method, boiled down: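 qHTS format: compounds tested as titrations against IL-1beta/TNF-alpha-activated HepG2 lysate JNK3 with biotin-GST-cJun substrate and 10 uM ATP at room temperature. Loss of anti-phospho-cJun AlphaScreen signal indicates inhibition.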
On the technique in general: Alpha assays give light when donor and acceptor beads are brought close together.

The target in assay [9] is 3',5'-cyclic-AMP phosphodiesterase 4B (Homo sapiens) (UniProt Q07343). Briefly: qHTS Assay for Inhibitors of PDE-IV (AID 607; active means well fitted activation curve with a large enough effect in the main read-out, with a control signal flat, not every such curve was filed as active; further: % of control where 0% means no effect). As to conditions: HEK293 ACTOne CNG channel cells, membrane potential fluorescence; series mostly up to 22.9 µM. The essentials:
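The readout is membrane depolarisation from a cAMP-sensing CNG channel, detected with a potential dye at ex 535/em 590. Cells were HEK293-derived (endogenous PDE-IV) at 1000 cells/well, titrated up to 22.9 uM final.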

The target in assay [10] is Cytochrome P450 3A4 (Homo sapiens) (UniProt P08684). Briefly: qHTS Assay for Inhibitors and Substrates of Cytochrome P450 3A4 (AID 884; active means well fitted curve in the direction sought with a large enough effect; an effect the other way counts as inactive or inconclusive; further: potency means the concentration at half of the fitted maximal effect; nearly all actives have a fitted effect of over 50% in size). The conditions noted are these: recombinant CYP3A4, Luciferin-PPXE luminescence; series mostly up to 57.1 µM. The essentials:
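20 nM human CYP3A4 with 25 uM Luciferin-PPXE (at KM) in 200 mM KPO4, preincubated 10 min with compound; NADPH regeneration started a 60 min RT reaction. Luciferin detected by luminescence, normalized to 57 uM ketoconazole as full inhibition.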
A general note: Quantitative high-throughput screening tests each substance at several concentrations.

Assay [11] shares this target. Briefly: qHTS Assay for Activators of Cytochrome P450 3A4 (AID 885; active means well fitted curve in the direction sought with a large enough effect; an effect the other way counts as inactive or inconclusive; further: nearly all actives have a fitted effect of over 65% in size). As to conditions: recombinant CYP3A4, Luciferin-PPXE luminescence, 60 min; series mostly up to 57.1 µM. The method, boiled down: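 Steps: enzyme/substrate mix dispensed; compound added, 10 min RT; NADPH regeneration solution added, 60 min RT; luciferin detection buffer stops reaction; 20 min later luminescence measured.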

Assay [12] in a line: Confirmation and Secondary Assay for Modulators of Hemoglobin Beta Chain Splicing at IVS2 654 locus (AID 910; active means well fitted curve in the direction sought with a large enough effect; an effect the other way counts as inactive or inconclusive;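 further: HeLa cells stably carrying EGFP split by mutant beta-globin IVS2-654 intron; % of control where 0% means no effect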). The conditions noted are these: HeLa EGFP-654 splicing reporter, GFP fluorescence, 48 h; series mostly up to 38.3 µM. The essentials:
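HeLa cells stably expressing EGFP interrupted by β-globin IVS2-654 intron, seeded overnight in Opti-MEM/2% FCS, then treated 2 days at 37 °C. Restored splicing read as total peak GFP intensity per well by laser scanning cytometry (488 nm excitation, 500–520 nm emission); 500 nM antisense PNA as control.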

Assay [13] is described as follows: Confirmation and Secondary Assay for Modulators of Hemoglobin Beta Chain Splicing at IVS2 705 locus (AID 930; active means well fitted curve in the direction sought with a large enough effect; an effect the other way counts as inactive or inconclusive;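 further: HeLa cells stably expressing the EGFP-705 splicing reporter; GFP fluorescence per well restored by corrected splicing of the IVS2-705 intron in EGFP; % of control where 0% means no effect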). The conditions noted are these: HeLa EGFP-705 splicing reporter, GFP fluorescence, 48 h; series mostly up to 38.3 µM. The method, boiled down:
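First, HeLa EGFP-705 cells are seeded at 500/well in Optimem with 2% FCS and left overnight. Next, compound or DMSO is added for 2 days. Finally wells are laser-scanned and total peak GFP intensity scored.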

Assay [14] can be described thus: qHTS Assay for Lipid Storage Modulators (AID 1519; calls by dose curve). The conditions noted are these: Drosophila S3 cells, BODIPY lipid droplet/cell ratio, laser cytometry, cells loaded with oleic acid; for activity change, negative = inhibition: at 57.5 µM (top of the series). The essentials:
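Cells seeded at 5,000 per well were treated with compounds over a concentration series and loaded with oleic acid (400 uM, as added). Lipid droplet fluorescence (488 nm excitation, 500-530 nm channel) was read by laser-scanning cytometry and normalized to 20 uM Triacsin C.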

In assay [15] the target is Ubiquitin carboxyl-terminal hydrolase 1 (Homo sapiens) (UniProt O94782). Kind of assay: Inhibitors of USP1/UAF1: Pilot qHTS (AID 504865; active means well fitted curve in the direction sought with a large enough effect; an effect the other way counts as inactive or inconclusive; further: nearly all actives have a fitted effect of over 35% in size; further: potency means the concentration at half of the fitted maximal effect). As to conditions: purified USP1/UAF1, Ub-rhodamine cleavage fluorescence; series mostly up to 54.9 µM. The essentials:
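In 50mM HEPES pH 7.8 containing 0.5mM EDTA, 1mM TCEP, 0.1 mg/ml BSA and 0.01% Tween-20, 1nM USP1/UAF1 is exposed to compound for 15 min, then Ub-Rho (150nM final) is added and fluorescence is read over time.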

Setting [16] is: measured here: cell count channel max response.
The mark [17] stands for this setting: measured here: lipid channel max response.

Lysosomal acid glucosylceramidase (Homo sapiens), sequence (P04062 whole entry, looked up): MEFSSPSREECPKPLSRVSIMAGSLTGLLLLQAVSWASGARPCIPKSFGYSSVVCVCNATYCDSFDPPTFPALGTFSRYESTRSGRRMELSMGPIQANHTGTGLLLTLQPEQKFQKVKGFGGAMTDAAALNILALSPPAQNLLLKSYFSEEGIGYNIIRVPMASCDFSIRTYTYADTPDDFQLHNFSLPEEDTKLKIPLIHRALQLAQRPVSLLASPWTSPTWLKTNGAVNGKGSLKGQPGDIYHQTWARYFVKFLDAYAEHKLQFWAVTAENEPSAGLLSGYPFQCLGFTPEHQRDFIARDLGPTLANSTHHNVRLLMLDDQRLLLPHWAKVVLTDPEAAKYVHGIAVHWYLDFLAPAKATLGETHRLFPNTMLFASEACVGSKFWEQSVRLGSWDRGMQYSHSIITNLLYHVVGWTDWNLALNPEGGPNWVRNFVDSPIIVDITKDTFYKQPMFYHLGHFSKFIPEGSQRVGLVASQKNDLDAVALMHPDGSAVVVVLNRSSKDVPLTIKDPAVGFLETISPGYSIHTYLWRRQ
Cytochrome P450 1A2 (Homo sapiens), sequence (P05177 whole entry, looked up): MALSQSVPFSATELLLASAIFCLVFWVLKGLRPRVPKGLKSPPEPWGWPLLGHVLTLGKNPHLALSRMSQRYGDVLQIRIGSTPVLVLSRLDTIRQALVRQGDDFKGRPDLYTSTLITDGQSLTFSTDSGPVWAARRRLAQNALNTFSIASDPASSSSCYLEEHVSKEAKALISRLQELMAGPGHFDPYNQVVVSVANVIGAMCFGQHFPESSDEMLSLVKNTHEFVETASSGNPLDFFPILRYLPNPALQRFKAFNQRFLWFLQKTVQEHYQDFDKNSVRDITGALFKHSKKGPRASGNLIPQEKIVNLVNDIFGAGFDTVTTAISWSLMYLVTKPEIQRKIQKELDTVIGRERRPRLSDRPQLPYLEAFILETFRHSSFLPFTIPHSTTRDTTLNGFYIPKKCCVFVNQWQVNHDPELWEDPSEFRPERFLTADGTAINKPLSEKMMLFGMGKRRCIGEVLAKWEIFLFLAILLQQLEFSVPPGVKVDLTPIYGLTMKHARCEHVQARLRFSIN
Glucocorticoid receptor (Homo sapiens), sequence (P04150 whole entry, looked up): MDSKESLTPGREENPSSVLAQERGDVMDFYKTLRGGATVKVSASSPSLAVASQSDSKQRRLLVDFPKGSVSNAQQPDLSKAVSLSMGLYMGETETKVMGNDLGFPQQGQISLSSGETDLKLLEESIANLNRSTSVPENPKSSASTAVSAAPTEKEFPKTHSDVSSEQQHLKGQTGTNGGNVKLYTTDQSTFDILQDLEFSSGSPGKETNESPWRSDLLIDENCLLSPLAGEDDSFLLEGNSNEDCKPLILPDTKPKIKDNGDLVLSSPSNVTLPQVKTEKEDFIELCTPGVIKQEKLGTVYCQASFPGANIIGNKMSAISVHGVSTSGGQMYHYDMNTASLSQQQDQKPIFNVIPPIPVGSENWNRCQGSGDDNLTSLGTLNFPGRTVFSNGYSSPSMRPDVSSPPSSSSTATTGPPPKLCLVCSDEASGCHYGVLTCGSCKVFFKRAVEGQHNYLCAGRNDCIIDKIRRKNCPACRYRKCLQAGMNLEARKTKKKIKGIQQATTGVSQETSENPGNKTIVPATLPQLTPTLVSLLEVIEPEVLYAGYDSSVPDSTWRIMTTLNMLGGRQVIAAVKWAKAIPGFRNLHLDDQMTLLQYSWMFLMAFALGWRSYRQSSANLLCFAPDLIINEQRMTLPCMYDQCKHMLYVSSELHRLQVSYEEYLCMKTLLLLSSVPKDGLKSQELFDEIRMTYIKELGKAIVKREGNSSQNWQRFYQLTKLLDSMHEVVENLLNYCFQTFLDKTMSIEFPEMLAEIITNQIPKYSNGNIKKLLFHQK
Cytochrome P450 3A4 (Homo sapiens), sequence (P08684 whole entry, looked up): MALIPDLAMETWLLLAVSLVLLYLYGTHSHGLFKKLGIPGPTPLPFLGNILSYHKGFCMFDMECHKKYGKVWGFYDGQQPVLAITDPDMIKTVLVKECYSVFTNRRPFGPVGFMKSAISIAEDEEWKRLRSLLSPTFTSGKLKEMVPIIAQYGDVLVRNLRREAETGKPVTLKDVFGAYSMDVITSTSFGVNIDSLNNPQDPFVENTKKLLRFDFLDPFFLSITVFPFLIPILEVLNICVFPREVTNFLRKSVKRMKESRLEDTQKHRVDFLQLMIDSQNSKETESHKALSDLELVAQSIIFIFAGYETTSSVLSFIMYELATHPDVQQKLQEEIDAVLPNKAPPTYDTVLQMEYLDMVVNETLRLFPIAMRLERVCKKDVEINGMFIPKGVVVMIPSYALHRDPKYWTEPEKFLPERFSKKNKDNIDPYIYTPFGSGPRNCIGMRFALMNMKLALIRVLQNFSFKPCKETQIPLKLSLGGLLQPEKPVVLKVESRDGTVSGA
3',5'-cyclic-AMP phosphodiesterase 4B (Homo sapiens), sequence (Q07343 whole entry, looked up): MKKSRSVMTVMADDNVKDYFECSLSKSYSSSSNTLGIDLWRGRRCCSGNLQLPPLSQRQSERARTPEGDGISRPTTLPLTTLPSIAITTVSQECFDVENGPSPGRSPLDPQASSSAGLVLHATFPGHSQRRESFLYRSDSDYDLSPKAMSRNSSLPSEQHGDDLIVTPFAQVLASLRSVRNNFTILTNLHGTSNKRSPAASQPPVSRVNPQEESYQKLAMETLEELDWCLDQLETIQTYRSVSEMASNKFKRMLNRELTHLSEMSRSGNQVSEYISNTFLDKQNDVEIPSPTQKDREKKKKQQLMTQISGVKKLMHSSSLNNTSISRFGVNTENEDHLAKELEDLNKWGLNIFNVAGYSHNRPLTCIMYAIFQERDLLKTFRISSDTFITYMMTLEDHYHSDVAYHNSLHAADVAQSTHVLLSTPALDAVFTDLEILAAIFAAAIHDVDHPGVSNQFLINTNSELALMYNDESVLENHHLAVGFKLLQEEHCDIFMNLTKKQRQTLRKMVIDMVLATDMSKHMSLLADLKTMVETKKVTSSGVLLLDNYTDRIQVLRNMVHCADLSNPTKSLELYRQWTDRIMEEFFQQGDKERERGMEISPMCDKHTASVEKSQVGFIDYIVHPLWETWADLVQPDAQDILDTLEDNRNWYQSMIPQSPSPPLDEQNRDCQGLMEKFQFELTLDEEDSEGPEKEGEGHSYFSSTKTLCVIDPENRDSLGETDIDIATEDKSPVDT
Ubiquitin carboxyl-terminal hydrolase 1 (Homo sapiens), sequence (O94782 whole entry, looked up): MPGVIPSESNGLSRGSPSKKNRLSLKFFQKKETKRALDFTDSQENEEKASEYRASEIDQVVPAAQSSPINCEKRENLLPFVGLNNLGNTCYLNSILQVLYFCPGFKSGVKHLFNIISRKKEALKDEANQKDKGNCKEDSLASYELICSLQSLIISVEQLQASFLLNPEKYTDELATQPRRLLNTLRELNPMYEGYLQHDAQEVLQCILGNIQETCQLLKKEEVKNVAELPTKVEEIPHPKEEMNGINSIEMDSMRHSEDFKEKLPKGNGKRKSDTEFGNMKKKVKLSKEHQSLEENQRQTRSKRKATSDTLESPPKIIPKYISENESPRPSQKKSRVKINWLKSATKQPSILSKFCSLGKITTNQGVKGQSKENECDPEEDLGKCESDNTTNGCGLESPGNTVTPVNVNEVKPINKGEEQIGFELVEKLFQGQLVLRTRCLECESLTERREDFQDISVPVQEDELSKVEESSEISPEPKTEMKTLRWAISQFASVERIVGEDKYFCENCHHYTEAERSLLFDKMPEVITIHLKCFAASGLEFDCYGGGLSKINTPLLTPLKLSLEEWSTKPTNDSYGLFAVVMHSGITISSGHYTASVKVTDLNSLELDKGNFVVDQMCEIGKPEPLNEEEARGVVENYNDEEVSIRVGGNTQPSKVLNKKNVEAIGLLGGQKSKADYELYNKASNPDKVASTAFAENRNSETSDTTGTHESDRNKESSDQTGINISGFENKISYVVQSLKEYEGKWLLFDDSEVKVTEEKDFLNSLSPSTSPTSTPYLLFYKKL

`CN(Cc1ccco1)c1ccnc(-c2cccc(NS(C)(=O)=O)c2)n1`: the Potency in [1] was > 11.4 µM (inactive); in [3], 1.26 µM (active); in assay [6] it was > 46 µM (inactive); in assay [7], > 46 µM (inactive); in assay [10], 6.31 µM (active). The activity change, negative = inhibition in [2] is -9.76% (inactive); in [4] it was -2.37% (inactive); in assay [14], 9.05% (inactive). The activity, negative = inhibition in assay [5] was 2.34% (inactive). For the same compound, the Potency result in [8], in assay [9], in assay [11], in assay [12] and in [15] was “inactive” throughout. Also, the compound was called inactive in [13]. The max response in assay [14] (setting [16]) came to 18.7%; in [14] (setting [17]), 26.7%.

Turning to `c1ccc2c(Nc3ccncc3)nc(-c3ccoc3)nc2c1`, the Potency in assay [1] was 7.37 µM (active); in assay [3], 0.158 µM (active); in [6] it was > 46 µM (inactive); in assay [7], > 46 µM (inactive); in assay [10], 1.26 µM (active); in assay [15], 44.7 µM (active). The activity change, negative = inhibition in assay [2] was -7.11% (inactive); in [4] it was -19.5% (inactive); in [14], 14.9% (inactive). Moreover, the activity, negative = inhibition in [5] was 3.23% (inactive). Besides, the Potency entry in assay [8] and in [11] was “inactive” each time. For the same compound, the compound was called inactive in assay [13]. The max response came out at 5.31% in assay [14] (setting [16]) and 22.2% in assay [14] (setting [17]).

In the case of `CC(C)NC(=O)N1CCC2(CC1)CCN(C(=O)c1cnccn1)CC2`, the results for the Potency in [1] and in [7] were > 11.4 µM (inactive) and > 46 µM (inactive), respectively. Also, the activity change, negative = inhibition in [2] is -0.14% (inactive); in assay [4], 7.26% (inactive); in assay [14], 0.356% (inactive). Moreover, the Potency entry in assay [3], in assay [8] and in [9] was “inactive” throughout. The activity, negative = inhibition in [5] is -2.84% (inactive). For the same compound, the max response in [14] (setting [16]) was found to be 15.3%; in [14] (setting [17]), 17.7%.
